Inconclusive results are not listed. Unless noted, the call rests on the fitted dose curve; in most records, active means well fitted curve in either direction with a large enough effect (not every such curve was filed as active); inconclusive means small, poorly fitted or top-dose-only effect, or another doubt; inactive means flat fitted curve, though single readings scatter.
Assays:
[1] = AP1 Signaling Pathway (AID 357); conditions: ME-180 AP-1-bla reporter, EGF-induced, beta-lactamase ratio, 5 h; at 17.2 µM (top of the series) unless noted;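 further: ME-180 reporter cells stimulated with EGF at its EC50 level; on the % scale 0 is the no-effect control and ±100 the full control effect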
Procedure, shortened: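 First, ME-180 AP-1-bla cells were cultured overnight at 37 °C in low-serum Opti-MEM. Next, titrated compounds with EC50 EGF were incubated 5 hours. Finally, CCF4 was added for 2.5 hours and the 460/530 nm ratio recorded.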

[2] = NFAT Signaling Pathway (AID 444); conditions: Jurkat NFAT-bla M1, carbachol, beta-lactamase ratio, 5 h; at 17.2 µM (top of the series) unless noted;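 further: carbachol stimulus at about its EC50 of 1 µM final; on the % scale 0 is the no-effect control and ±100 the full control effect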
Procedure, shortened: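 Jurkat cells with NFAT-driven β-lactamase reporter and co-expressed M1 receptor, stimulated with carbachol (final 1 uM, ~EC50), compound titration, 5 h at 37 °C. CCF4 loaded 1 h at RT; 460/530 nm ratio gave %activity and AC50.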

[3] = Stat Signaling Pathway (AID 446); conditions: ME-180 SIE beta-lactamase reporter, IL-6 stimulated, 5 h; at 17.2 µM (top of the series) unless noted;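 further: ME-180 cervical cancer cells given 40 pM IL-6 alongside compound; SIE-controlled beta-lactamase reporter measured as 460/530 nm FRET emission ratio; on the % scale 0 is the no-effect control and ±100 the full control effect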
Procedure, shortened: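 Screening format detects activators and inhibitors alike: ME-180 SIE-bla cells stimulated at 40 pM IL-6 for 5 hrs with compound, then dual-emission beta-lactamase read at 405 nm excitation.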

[4] = target: Glucocorticoid receptor (Homo sapiens) (UniProt P04150); assay: GR-GFP Redistribution (AID 450;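 active means compounds whose dose series gives a full or clear partial fitted curve of increased nuclear translocation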; further: potency means the concentration at half of the fitted maximal effect)
Glucocorticoid receptor (Homo sapiens), sequence (P04150 whole entry, looked up): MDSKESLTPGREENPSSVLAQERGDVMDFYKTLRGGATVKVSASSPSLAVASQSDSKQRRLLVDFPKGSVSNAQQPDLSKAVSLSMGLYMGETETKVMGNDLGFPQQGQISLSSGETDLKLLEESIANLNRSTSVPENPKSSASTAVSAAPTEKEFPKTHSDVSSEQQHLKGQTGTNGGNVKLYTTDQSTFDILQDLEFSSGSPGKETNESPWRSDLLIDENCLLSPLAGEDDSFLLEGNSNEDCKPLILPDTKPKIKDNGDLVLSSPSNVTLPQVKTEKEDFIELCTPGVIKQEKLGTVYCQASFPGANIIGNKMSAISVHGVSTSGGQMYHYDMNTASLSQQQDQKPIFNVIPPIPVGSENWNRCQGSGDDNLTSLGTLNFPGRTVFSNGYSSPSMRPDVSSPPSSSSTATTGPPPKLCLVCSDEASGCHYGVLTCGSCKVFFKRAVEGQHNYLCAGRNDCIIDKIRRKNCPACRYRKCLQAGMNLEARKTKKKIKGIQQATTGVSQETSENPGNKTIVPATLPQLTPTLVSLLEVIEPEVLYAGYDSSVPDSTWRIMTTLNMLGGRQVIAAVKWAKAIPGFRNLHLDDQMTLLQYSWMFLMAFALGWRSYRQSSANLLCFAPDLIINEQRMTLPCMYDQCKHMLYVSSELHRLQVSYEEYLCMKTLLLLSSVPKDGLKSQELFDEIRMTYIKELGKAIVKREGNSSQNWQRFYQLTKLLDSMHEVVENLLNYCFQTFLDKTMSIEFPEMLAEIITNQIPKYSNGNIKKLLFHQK

Nc1nnnn1N=C1CCCCC1
inactive: activity change, negative = inhibition [1] -7.36% | activity change, negative = inhibition [2] 0.933% | activity, negative = inhibition [3] -8.04% | Potency [4] > 20.6 µM

COC(=O)[C@@H](N)Cc1ccc(O)cc1
inactive: activity change, negative = inhibition [1] -11% | activity change, negative = inhibition [2] -26% | activity, negative = inhibition [3] -6.81% | Potency [4] > 20.6 µM

CCOC(=O)c1ccc(NC(=O)Cn2nnc3ccccc32)cc1
inactive: activity change, negative = inhibition [1] -12.4% | activity change, negative = inhibition [2] 12.9% | activity, negative = inhibition [3] -15% | Potency [4] > 20.6 µM

CCN(CC)CCN1C(=O)C(=O)/C(=C(/O)c2ccc(C)cc2)C1c1cccnc1 (stereo not given)
inactive: activity change, negative = inhibition [1] 4.64% | activity change, negative = inhibition [2] -5.95% | activity, negative = inhibition [3] 7.25% | Potency [4] > 20.6 µM

Cc1[nH]c(=O)[nH]c(=O)c1S(=O)(=O)N1CCCC1
inactive: activity change, negative = inhibition [1] 11.7% | activity change, negative = inhibition [2] -7.3% | activity, negative = inhibition [3] 12% | Potency [4] > 20.6 µM

CCCCc1c(C)nn(-c2nnc3c4ccccc4n(C)c3n2)c1C
inactive: activity change, negative = inhibition [1] -21.4% | activity change, negative = inhibition [2] -28.4% | activity, negative = inhibition [3] -8.34% | Potency [4] > 20.6 µM

O=C1C(=O)N(Cc2cccnc2)C(c2ccccn2)/C1=C(/O)c1ccc(F)cc1 (stereo not given)
inactive: activity change, negative = inhibition [1] 10.7% | activity change, negative = inhibition [2] 3.79% | activity, negative = inhibition [3] 0.323% | Potency [4] > 20.6 µM

CC1=C(c2ccc(Cl)cc2)[N+](=O)C(C)(C)N1[O-]
inactive: activity change, negative = inhibition [1] 8.72% | activity change, negative = inhibition [2] 13.4% | activity, negative = inhibition [3] -0.945% | Potency [4] > 20.6 µM

CC(=O)N1CCC2(CC1)C(C#N)=C(N)Oc1n[nH]c(C(F)(F)F)c12
inactive: activity change, negative = inhibition [1] 8.06% | activity change, negative = inhibition [2] -24.1% | activity, negative = inhibition [3] 5.71% | Potency [4] > 20.6 µM

COC(=O)CC(=O)Cc1nc(N)nc(Nc2ccc(C)c(C)c2)n1
inactive: activity change, negative = inhibition [1] 9.64% | activity change, negative = inhibition [2] -5.97% | activity, negative = inhibition [3] 1.4% | Potency [4] > 20.6 µM

CN1CC(=O)Nc2ccc(F)cc2C1=O
inactive: activity change, negative = inhibition [1] 13.4% | activity change, negative = inhibition [2] -4.14% | activity, negative = inhibition [3] 3.5% | Potency [4] > 20.6 µM

N#Cc1cccc(-n2c(-c3ccccc3)nnc2-c2ccccc2)c1C#N
inactive: activity change, negative = inhibition [1] 4.78% | activity change, negative = inhibition [2] 5.67% | activity, negative = inhibition [3] 0.928% | Potency [4] > 20.6 µM

Clc1ccc(-c2nn3c(-c4cccc(Cl)c4)nnc3s2)cc1
inactive: activity change, negative = inhibition [1] 10.2% | activity change, negative = inhibition [2] -4.86% | activity, negative = inhibition [3] 3.59% | Potency [4] > 20.6 µM

COc1ccc(Cn2c(CCCO)nc3ccccc32)cc1OC
inactive: activity change, negative = inhibition [1] -8.44% | activity change, negative = inhibition [2] 3.22% | activity, negative = inhibition [3] -4.44% | Potency [4] > 20.6 µM

CC1(C2(O)CC(c3ccccc3)ON2)CCCCC1 (stereo not given)
inactive: activity change, negative = inhibition [1] 11.4% | activity change, negative = inhibition [2] -10.5% | activity, negative = inhibition [3] -1.99% | Potency [4] > 20.6 µM

c1ccc(-c2nn3c(C4CCCCC4)nnc3s2)cc1
inactive: activity change, negative = inhibition [1] -19.5% | activity change, negative = inhibition [2] -5.79% | activity, negative = inhibition [3] 18.2% | Potency [4] > 20.6 µM

Cc1cc(=O)oc(C)c1C(=O)n1nc(C)c2c1C[C@@H]1[C@H]2C1(C)C
inactive: activity change, negative = inhibition [1] -2.2% | activity change, negative = inhibition [2] -1.13% | activity, negative = inhibition [3] -1.83% | Potency [4] > 20.6 µM

CCCNc1ncnc2c1cnn2-c1ccc(OC)cc1
inactive: activity change, negative = inhibition [1] -10.2% | activity change, negative = inhibition [2] 3.93% | activity, negative = inhibition [3] -8.63% | Potency [4] > 20.6 µM

CC(=O)[C@H]1[C@@H]2C(=O)N(c3cccc(Cl)c3)C(=O)[C@@H]2[C@H]2c3ccccc3C=CN21
inactive: activity change, negative = inhibition [1] -11% | activity change, negative = inhibition [2] -7.09% | activity, negative = inhibition [3] -13.6% | Potency [4] > 20.6 µM

CC12CCC(=O)N1c1c(sc3nc(N4CCOCC4)c4c(c13)CCCC4)C(=O)N2 (stereo not given)
inactive: activity change, negative = inhibition [1] -25.1% | activity change, negative = inhibition [2] 8.35% | activity, negative = inhibition [3] -5.31% | Potency [4] > 20.6 µM

CC(C)CNc1nc2c(c(=O)n(C)c(=O)n2C)n1Cc1cccc(Br)c1
inactive: activity change, negative = inhibition [1] -13.5% | activity change, negative = inhibition [2] -2.14% | activity, negative = inhibition [3] -18.2% | Potency [4] > 20.6 µM

CCCCc1cc(=O)oc2c(CN3CCCC3)c(O)ccc12
inactive: activity change, negative = inhibition [1] 9.79% | activity change, negative = inhibition [2] 2.24% | activity, negative = inhibition [3] 3.31% | Potency [4] > 20.6 µM

O=C(NCC(F)(F)F)N1CCOCC1
inactive: activity change, negative = inhibition [1] 6.11% | activity change, negative = inhibition [2] 0.794% | activity, negative = inhibition [3] -4.01% | Potency [4] > 20.6 µM

Cc1ccc(C2/C(=C(\O)c3ccc4c(c3)OCCO4)C(=O)C(=O)N2CCCN(C)C)o1 (stereo not given)
inactive: activity change, negative = inhibition [1] 1.54% | activity change, negative = inhibition [2] -21.4% | activity, negative = inhibition [3] -1.3% | Potency [4] > 20.6 µM

O/N=C1\CCc2cc(Cl)ccc21
inactive: activity change, negative = inhibition [1] -7.29% | activity change, negative = inhibition [2] -1.82% | activity, negative = inhibition [3] 6.47% | Potency [4] > 20.6 µM
